High-throughput results (PubChem)
Most compounds without a hit are left out; they make up all but 3.3% or so of the library.
HCV inh = blocks hepatitis C virus; Huh7.5.1 HCVcc-Cre infection, luciferase reporter, 44 h; Potency, µM (titrated, usually from 41.8 µM), inactives show at the highest dose activity change, negative = inhibition, most hits filed as inhibitors; 3.4% of 340,000 active; AID 651820; active = well fitted inhibition curve with a large enough effect; inconclusive = small, poorly fitted or top-dose-only effect, or another doubt; inactive = no such curve, though single readings can be large or run the other way
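After 44 h co-culture of compound, cells and HCVcc-Cre (~0.5 moi), substrate is added for 15 min at room temperature and luciferase measured over 15 sec. Cells were seeded at 1,000/well and pre-cultured 4 h.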
VACV mCherry inh = vaccinia inhibition (mCherry reporter); AID 720579; Vaccinia virus mCherry reporter infection, fluorescence; Potency, µM (highest dose often 36.5 µM), without a hit: at the top dose activity change, negative = inhibition, usual class: inhibitors; 0.63% of 310,000 active; calls by dose curve; tested in A549 cells; note: nearly all actives have a fitted effect of over 35% in size
Vaccinia Venus = vaccinia inhibition (Venus reporter); Vaccinia virus Venus reporter expression, fluorescence; Potency, µM (doses to about 36.5 µM), for the others: at the highest dose activity change, negative = inhibition, usual class: inhibitors; 0.46% of 330,000 active; calls by dose curve; tested in A549 cells; note: nearly all actives have a fitted effect of over 30% in size
* = called active by the depositor; i = inactive; u = inconclusive; x = not tested or not shown; ! = not active in a repeat. % is set by controls: 0 for no effect and ±100 for the full control effect; potency is the fitted concentration of half-maximal effect.

SMILES | HCV inh | VACV mCherry inh | Vaccinia Venus
CN(C)C1=NC[C@H](Cc2ccccc2)N1CCCC1CCCCC1 | 4µM* | u | -21%
CCN(c1ccccc1)S(=O)(=O)c1ccc(NC(=O)c2cc(=O)c3cc(C)cc(C)c3o2)cc1 | x | 12% | -4%
CC(C)Cn1c(SCC(=O)N2CCOCC2)nc2ccccc2c1=O | 3% | x | x
O=C(NNc1ccccc1[N+](=O)[O-])Nc1ccc(Cl)c(Cl)c1 | u | i | -17%
CCN1CCN(Cc2ccc(NC(=O)c3cc(NC(=O)c4ccno4)cc(OC)c3)cc2C(F)(F)F)CC1 | u | -5% | u
CCOc1ccc(C(CC(=O)O)NC(=O)C(c2ccccc2)c2ccccc2)cc1OC (stereo not drawn) | 9% | x | x
CCn1nc(C)c(CNC(=O)c2cc(COc3ccc(C)nc3)on2)c1C | 11µM* | i | -10%
CC(=O)N1CCN(c2nc3cc(C)ccc3cc2CN(C(=O)c2cccc3ccccc23)C2CC2)CC1 | x | -17% | -5%
Cc1ccc(C)c(N2CCN(C(=O)CCCN3C(=S)NC(C)(C)CC3C)CC2)c1 (stereo not drawn) | 10µM* | -9% | -27%
CCS(=O)(=O)Nc1cc(C(=O)N[C@H]2CCCCNC2=O)c2c(c1)nc(-c1ccccc1)n2C | x | i | -12%
COc1ccc(/C=N/NC(=O)c2ccccc2)cc1CN1CCN(c2ccc(F)cc2)CC1 | -23% | -23% | -6%
N#Cc1nc(N(c2ccccc2)c2ccccc2)nc(-n2cccc2)n1 | x | -25% | -15%
CCOC(=O)c1c(C)n(Cc2ccccc2)c2ccc(OCC(O)CN3C(=O)CNC3=O)cc12 (stereo not drawn) | 8.9µM* | -19% | -15%
CCOc1ncccc1C(=O)Nc1ccc(OC)c(S(=O)(=O)N2CCCCC2)c1 | u | -16% | -4%
CC[N+]1(CC(=O)c2ccc(Br)cc2)CCCCC1 | x | -20% | -16%
N#CCOc1nc(N2CCCCC2)nc(N2CCCCC2)n1 | 14µM* | x | x
CCOC(=O)C1=C(CN(C)Cc2ccccc2)NC(=O)NC1c1ccc(OC(C)C)cc1 (stereo not drawn) | x | 3% | 3%
CCN(CC)CCNC(=O)c1cn(CC)c2cc(N3CCN(C(=O)c4ccco4)CC3)c(F)cc2c1=O | -9% | x | x
Cn1cnc2c(NCc3ccccc3)nc(Cl)nc21 | x | -8% | -16%
CN1CCCN(C(c2ccccc2)c2ccc(Cl)cc2)CC1 (stereo not drawn) | 1.3µM* | u | u
Cn1nc(CC(=O)Nc2ccc3c(c2)OCCO3)c2ccccc2c1=O | 6.3µM* | x | -30%
CCC(Sc1nnc2c(n1)[nH]c1ccccc12)C(=O)Nc1ccccc1OC (stereo not drawn) | x | -9% | -21%
Cc1ccnc(NC(=O)c2cc(S(=O)(=O)NCc3ccccc3)ccc2C)c1 | -14% | x | x
O=C1CCC(C(=O)N2CCc3c(Cl)cccc3C2)CN1CCCN1CCOCC1 (stereo not drawn) | x | -5% | -16%
CN(N=O)c1ccc(/C=C/c2ccnc3ccccc23)cc1 | x | -24% | -22%
SMILES | HCV inh | VACV mCherry inh | Vaccinia Venus
O=C(Cn1c(=O)oc2cc(S(=O)(=O)N3CCCC3)ccc21)NCc1ccc(Cl)cc1 | x | -20% | -10%
CCN(CC)CCOC(=O)c1ccc(NC(=O)CCCN2C(=O)/C(=C\c3cccs3)SC2=S)cc1 | 10µM* | x | x
COc1ccc(CCNC(=O)CSc2n[nH]c(-c3ccccc3Cl)n2)cc1OC | x | -13% | -17%
CSc1ccccc1OCc1cc(C(=O)N(C)C(C)c2nc(C)cs2)no1 (stereo not drawn) | -15% | -16% | -15%
CCN1CCN(Cc2ccc(NC(=O)c3cc(NC(=O)c4cc(-c5ccc(OC)cc5)n[nH]4)cc(OC)c3)cc2C(F)(F)F)CC1 | u | u | 10µM*
Cc1ccc(C(C)C)c(OCc2ccc(C(=O)N/N=C/c3ccc(C(=O)O)cc3)cc2)c1 | -13% | x | x
CCOC(=O)c1cc(S(=O)(=O)N2CCN(c3ccc(C(C)=O)cc3)CC2)[nH]n1 | x | -15% | 1%
Clc1ccc(C(Cn2ccnc2)OCc2c(Cl)cccc2Cl)c(Cl)c1 (stereo not drawn) | -17% | -11% | -24%
CCN(CCNCC(O)COc1ccccc1C(C)C)c1cccc(C)c1 (stereo not drawn) | 13µM* | u | u
O=C(O)CCCCCNS(=O)(=O)c1cccc2c1C(=O)c1ccccc1C2=O | -16% | 4.5µM* | 5µM*
CC[N+]1(CC(=O)c2ccc(I)cc2)CCCCC1 | x | i | -8%
COc1nc(C#N)nc(N2CCCC2)n1 | x | -19% | -7%
Cc1cc(C)cc(NC(=S)Nc2cccc3cnccc23)c1 | -30% | u | -21%
Cc1cc(C)n(-c2cccc(C(=O)NCC3Cc4cccc(-c5ccccn5)c4O3)c2)n1 (stereo not drawn) | x | u | -27%
